# Data from publication PMC5540273 (PLoS ONE, 2017).
# Test system: T1, PKAC-alpha
# T1 construct: gene PRKACA
# Details: concentration: 1 μM, replicates: in singlicate; n = 1
# 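Also: KINOMEscan kinase panel screen.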
row,SMILES,%Inh
1,c1ccc(-c2ccnc3[nH]ccc23)cc1 [SB-693578],0%
2,O=C(Nc1n[nH]c2nc(-c3cccs3)c(Br)cc12)C1CCCC1 [SB-743341],0%
3,CN1c2ccc(-c3ccc(C(N)=O)cc3)cc2-c2[nH]ncc2S1(=O)=O,13%
4,Fc1ccc(-c2nc3n(c2-c2ccncc2)CCS3)cc1 [GI98581],33%
5,CCc1ccc(-c2ccc3c(c2)-c2n[nH]cc2S(=O)(=O)N3C)cc1,0%
6,COC(=O)c1cccc(NC(=O)NC2CCN(c3ccnc(Nc4ccc(F)cc4)n3)C2)c1 (stereo not shown) [GSK1379725],0%
7,COc1cccc(CNC(=O)NC2CCN(c3ccnc(Nc4ccc(F)cc4)n3)C2)c1 (stereo not shown) [GSK1379723],0%
8,CNc1cc(-c2ccc3c(N)n[nH]c3c2)nc(N)n1 [GSK2224810],8%
9,Cc1ccc(NC(=O)Nc2ccccc2F)cc1-c1ccc(C(=O)Nc2ccncc2)cc1 [GSK1398477],46%
10,CS(=O)(=O)Cc1ccc(Nc2nccc(-c3c(-c4cccc(NC(=O)C5CCCCC5)c4)nn4ncccc34)n2)cc1 [GSK350559],31%
11,Cc1cccc2c(-c3ccncn3)c(-c3ccc(F)cc3)nn12 [GW515532],7%
12,Cc1ccc(NC(=O)c2ccc(Cl)cc2)cc1-c1ccc(C(=O)Nc2ccncc2)cc1 [GSK1398467],0%
13,COc1ccc(CSc2nnc(-c3ccc4c(c3)CCO4)o2)cc1,0%
14,Cc1ccccc1-c1cc(-c2c[nH]nc2-c2ccccn2)ccn1 [GW680061],0%
15,COC(=O)C(Cc1ccccc1)NC(=O)NC1CCN(c2ccnc(Nc3ccc(F)cc3)n2)C1 (stereo not shown) [GSK1379714],0%
16,COc1ccc2cc(-c3nc(-c4ccccc4C(C)C)[nH]c3-c3ccncc3)ccc2c1 [SB-660566],0%
17,Nc1cccc(-c2ccc3c(N)n[nH]c3c2)n1 [GSK2192730],0%
18,O=C1NC(=O)C(c2ccc(Cl)cc2)=C1Nc1ccc(O)cc1 [SB-340867],0%
19,CCn1c(-c2c(N)noc2C)nc2cnccc21 [SB-737856],0%

row,SMILES,%Inh
1,COC(=O)c1cccc(NC(=O)NC2CCN(c3ccnc(Nc4ccc(OC)cc4)n3)C2)c1 (stereo not shown) [GSK1379746],0%
2,Cc1ccc(NC(=O)Nc2ccc(Cl)cc2)cc1-c1ccc(C(=O)Nc2ccncc2)cc1 [GSK1398472],7%
3,COc1ccc(Nc2nccc(N3CCC(NC(=O)c4cc5ccccc5s4)C3)n2)cc1 (stereo not shown) [GSK1379738],0%
4,CC(=O)c1cccc(NC(=O)NC2CCN(c3ccnc(Nc4ccc(F)cc4)n3)C2)c1 (stereo not shown) [GSK1379710],0%
5,Cc1ccccc1Cn1ccn2c(=O)cc(N3CCOCC3)nc12 [GSK2269905],0%
6,CS(=O)(=O)CCNCc1nc(-c2ccc3ncnc(Nc4ccc5c(cnn5Cc5ccccc5)c4)c3c2)cs1.Cl.Cl [GW569716],0%
7,O=C1NC(=O)C(c2ccc(Cl)cc2)=C1Nc1cccc(Cl)c1 [SB-317651],3%
8,Cc1ccc(-c2nc(Nc3ccncc3)c3ccccc3n2)s1 [GSK189015],21%
9,Cc1ccc(NC(=O)Nc2ccc(Cl)c(C(F)(F)F)c2)cc1-c1ccc(C(=O)Nc2ccncc2)cc1 [GSK1398470],15%
10,Cn1cncc1-c1cc2c(Nc3ccc(OCc4ccccc4)cc3)ncnc2cn1 [GW281179],0%
11,COc1ccc(CSc2nnc(-c3ccc4ncsc4c3)o2)cc1C(F)(F)F,0%
12,O=C(Nc1n[nH]c2cc(-c3ccsc3)ccc12)C1CC1 [SB-732932],0%
13,O=C(Nc1n[nH]c2nc(-c3cccs3)c(Br)cc12)C1CC1 [SB-735297],0%
14,CNCc1ccc2nc(NC(=O)c3ccc(C(C)(C)C)cc3)cn2c1,0%
15,Cc1c(Cn2c(C)c(C)n3c(=O)cc(N4CCOCC4)nc23)cccc1C(F)(F)F [GSK2328680],0%
16,CC(C)c1ccc(O)cc1Nc1ccnc2ccc(C(F)(F)F)cc12 [GW482059],0%
17,CSc1ccc(-c2nc3n(c2-c2ccncc2)CCC3)cc1 [SKF-105561],5%
18,O=c1cc(N2CCOCC2)nc2n(Cc3ccccc3F)ccn12 [GSK2297428],0%
